# The list is not random: actives were taken first. Their share in the collection is about 3.6%.
# Epigenetic reg: Quantitative High-Throughput Screen for Regulators of Epigenetic Control. murine LDR cells, GFP reporter derepression, 30 h. Potency, µM (doses to about 53.9 µM), for inactives: at the highest dose GFP activation, actives largely listed as activators. hit rate 0.2% among 280,000; note: % of control where 0% means no effect; nearly all actives have a fitted effect of over 60% in size
#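 Reporter derepression read as number of fluorescent GFP-positive objects, 20-120 um in size, counted by laser-scanning cytometer. Mouse LDR line with an epigenetically silenced CMV-GFP locus; compound incubation 30 h, 37 C.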
# IMPase Li inh: qHTS Assay for Identifying the Cell-Membrane Permeable IMPase Inhibitors: Potentiation with Lithium; CHO-M1 cells, IP1 TR-FRET (IP-One), carbachol + lithium; Potency, µM (highest dose often 59.4 µM), inactives show top-dose activity, negative = IMPase inhibition, hits mostly inhibitors; hit rate 0.35% among 210,000;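 note: IP1 builds up when IMPase is blocked and the TR-FRET signal falls; plate controls were basal vehicle for no effect and high inhibitor control for full effect; nearly all actives have a fitted effect of over 50% in size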
#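 Concentration–response in CHO-M1 cells, lithium-potentiated; 30 min at 37C. IP1 detected by competitive TR-FRET after 10 min lysis at RT. Hill-fitted AC50.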
# NPSR antagonist: qHTS Assay for Antagonists of the Neuropeptide S Receptor: cAMP Signal Transduction. Q6W5P4. CHO-NPSR cells, cAMP TR-FRET, antagonist mode. Potency, µM (top dose mostly 38.3 µM), without a hit: at the top dose activity change, negative = inhibition, hits mostly inhibitors. hit rate 1% among 220,000. AID 1461, 2008; note: % is set by controls: 0 for no effect and ±100 for the full control effect; nearly all actives have a fitted effect of over 50% in size
# JMJD2E inh: qHTS Assay for Inhibitors of Human Jumonji Domain Containing 2E (JMJD2E). Lysine-specific demethylase 4E (Homo sapiens), B2RXH2. AID 2147, 2009. hit rate 1.6% among 230,000. JMJD2E catalytic domain, FDH-coupled NADH fluorescence (FDH is formaldehyde dehydrogenase). Potency, µM (highest dose often 57.1 µM), for the others: at the highest dose activity change, negative = inhibition, actives largely listed as inhibitors; active = well fitted inhibition curve with a large enough effect, not every such curve was filed as active; inconclusive = small, poorly fitted or top-dose-only effect, or another doubt; inactive = no such curve, though single readings can be large or run the other way;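 note: 0% = wells with enzyme and -100% = buffer wells without enzyme; nearly all actives have a fitted effect of over 50% in size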
# KAT2A inh: qHTS Assay for Inhibitors of GCN5L2 | AID 504327, 2011 | GCN5L2 HAT assay, ThioGlo1 CoA-SH fluorescence | hit rate 0.21% among 390,000 | Potency, µM (highest dose often 58.9 µM), for inactives: top-dose activity change, negative = inhibition, hits mostly inhibitors; note: % is set by controls: 0 for no effect and ±100 for the full control effect
#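 GCN5L2 (20nM final) in 50mM HEPES, 0.1mM EDTA pH 7.5, 0.01% Tween-20 was preincubated 15 min at room temperature with compound, then given ThioGlo1 (50uM), H3(1-25) peptide (75uM) and acetyl-CoA (70uM); CoA-thiol fluorescence (Ex340/Em540) was read at 0 and 20 min.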
# Sfp inh: qHTS Assay for Inhibitors of Bacillus subtilis Sfp phosphopantetheinyl transferase (PPTase). 4'-phosphopantetheinyl transferase ffp (Bacillus subtilis), Q9F4F7. Biochemical Sfp PPTase activity, qHTS. Potency, µM, for inactives: largest response in the series, negative = inhibition, usual class: inhibitors. hit rate 3.5% among 310,000;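 note: the enzyme is Sfp with the accession as filed and its product quenches rhodamine fluorescence; 0% = enzyme reaction without inhibitor and -100% = no enzyme wells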
#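 With Hepes-Na pH 7.6 buffer containing 10 mM MgCl2, Sfp (15 nM) modified BHQ-2-YbbR (12.5 uM) using rhodamine-CoA (5 uM). Two reads 30 minutes apart at 525/598 nm yielded each well's rate.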
# Active calls of the source: *; ? = inconclusive; · = not tested or not shown; [ ] = remark or other dose. Unless noted, calls come from the whole dose curve; as a rule, active = well fitted curve in the direction sought with a large enough effect; inconclusive = small, poorly fitted or top-dose-only effect, or another doubt; inactive = no such curve, though single readings can be large; an effect the other way counts as inactive or inconclusive. Potency is the fitted concentration of half-maximal effect.
SMILES,Epigenetic reg,IMPase Li inh,NPSR antagonist,JMJD2E inh,KAT2A inh,Sfp inh
Cc1occc1-c1nnc(SCC(=O)c2ccc(Cl)cc2)n1C,10%,7%[38.3 µM],-9%[46.1 µM],-5%,-5%,-21%
CCOc1ccc2nc(NC3=NC(c4ccc(OC)cc4)CC(=O)N3)nc(C)c2c1 (centres undefined),14%,11%[38.3 µM],-16%[46.1 µM],?,-25%,22µM*
COc1c(OC2OC(C(=O)O)C(O)C(O)C2O)cc(O)c2c(=O)cc(-c3ccccc3)oc12 (centres undefined),0%,-8%,0%,?,-7%,40µM*
NC(=O)c1sc2nc(N3CCOCC3)c3c(c2c1N)CCCC3,9%,-21%[38.3 µM],5%[46.1 µM],?,-2%,45µM*
O=c1c(-c2cc(F)cc(F)c2)nc2cncnc2n1Cc1ccc(F)cc1,·,5%,·,·,8%,-24%
CC(=O)NC1C(O)C[C@@](O)(C(=O)O)OC1[C@@H](O)C(O)CO (some centres undefined),1%,8%,·,6%,2%,13%
CC(=O)OCC1OC(C#CCC2CCCCC2)C=CC1OC(C)=O (centres undefined),1%[10.1 µM],·,·,·,·,-18%
CCn1c(=O)cc(OCC(=O)NCc2ccc(C)o2)c2ccccc21,0%,8%[38.3 µM],-6%[46.1 µM],0%,-21%,32µM*
CCOC(=O)c1sc2nc(-c3ccco3)c3c(c2c1N)CC(C)(C)OC3,0%,-14%[38.3 µM],10µM*,?,-16%,8.9µM*
C/C(CS(=O)(=O)c1ccc(Cl)c(Cl)c1)=N/NC(N)=S,-7%,29%,1%,9%,8%,?
FC(F)(F)c1cc(-c2ccccc2)nc(N2CCCCCC2)n1,-1%,37%[38.3 µM],-1%[46.1 µM],-15%,0%,4%
CC(=O)c1cccc(NC(=O)c2cc(-c3ccco3)nc3ccccc23)c1,·,·,·,·,-6%,-10%
CNCc1ccccc1Sc1cccc(O)c1,0%,-8%,11%,8%,0%,10%
CCOC(=O)CCCN1C(=O)CCn2nc(-c3cn(C)c4ccccc34)cc21,-4%,·,·,·,-8%,·
Cc1[nH]c2ccccc2c1NC(=O)CN1CCN(C(=O)c2ccco2)CC1,0%,·,-8%,-1%,1%,45µM*
Clc1ccc(OCc2nnc(SCCN3CCCCC3)n2Cc2ccco2)cc1,0%,50%[38.3 µM],5%[46.1 µM],-5%,-7%,25µM*
CN(CCOC(=O)/C=C/c1ccco1)Cc1ccccc1,-11%,8%,-21%,-26%,-6%,20µM*
Oc1cccc(/C=N/N2CCN(c3ccccn3)CC2)c1,0%,·,9%,2%,-1%,5%
c1ccc(CNc2nc(-c3cccnc3)nc3ccccc23)cc1,·,22%,·,·,?,-8%
Cc1ccc(C)c(S(=O)(=O)Nc2cc(SCC(=O)O)c(O)c3ccccc23)c1,2%,13%,22%,12%,65%,3.5µM*
Cc1ccc(-n2c(=S)[nH]c3c(oc4ccccc43)c2=O)cc1C,-1%,·,?,-1%,-1%,-14%
COc1ccccc1C(=O)N/C(=C/c1ccco1)C(=O)Nc1cccc(C(=O)O)c1,·,·,·,·,-6%,50µM*
Cc1ccc(-c2cc(-c3ccc(F)cc3)c(C#N)c(N)n2)o1,0%,-14%,-26%,-6%,-15%,?
COc1ccccc1C1C2=C(N=c3s/c(=C/c4cccc(OCC(=O)O)c4)c(=O)n31)c1ccccc1CC2 (centres undefined),0%,14%,-44%,-5%,?,79µM*
CC(C)Nc1ccc(-c2nc(-c3ccco3)no2)cc1[N+](=O)[O-],-8%,·,·,·,-13%,·
CN1CCN(c2ncc3nc(-c4ccccc4)c(=O)n(-c4ccccc4)c3n2)CC1,·,8%,·,·,22µM*,-3%

# Screening results from PubChem BioAssay.
